# HEK cytotox: Cytotoxic Profiling in HEK 293 Cell Line of Diverse Libraries Using Quantitative High-Throughput Screening. HEK 293 viability, ATP luminescence (CellTiter-Glo), 48-72 h. hit rate 6.6% among 94,000. Potency, µM (top dose mostly 115 µM), most hits filed as inhibitors; active = well fitted curve in the direction sought with a large enough effect; inconclusive = small, poorly fitted or top-dose-only effect, or another doubt; inactive = no such curve, though single readings can be large; an effect the other way counts as inactive or inconclusive; also: nearly all actives have a fitted effect of over 60% in size
#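 HEK 293 cells at 250 cells/well were exposed to compounds by pintool transfer for 48 or 72 hr at 37 degree Celsius, 5% CO2. Viability was read as ATP-coupled luminescence with CellTiter-Glo after 10 min at room temperature.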
# Luciferase inh: Firefly luciferase inhibition profiling of diverse chemical library using quantitative high-throughput screening | Luciferin 4-monooxygenase (Photinus pyralis), P08659 | purified P. pyralis luciferase, luminescence, biochemical | Potency, µM (series often up to 115 µM), usual class: inhibitors | hit rate 2.5% among 76,000; active = well fitted curve in the direction sought with a large enough effect; inconclusive = small, poorly fitted or top-dose-only effect, or another doubt; inactive = no such curve, though single readings can be large; an effect the other way counts as inactive or inconclusive; also: nearly all actives have a fitted effect of over 65% in size
#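 Purified P. pyralis luciferase (10nM final) in 50mM Tris acetate pH 7.5, 10mM Mg acetate, 0.01% Tween-20, 0.05% BSA with 10uM D-luciferin and 10uM ATP. Compounds titrated qHTS. Luminescence imaged on CCD.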
# hNpr1 antagonist: Natriuretic polypeptide receptor (hNpr1) antagonism - Primary qHTS. Potency, µM (titrated, usually from 46.3 µM), actives largely listed as inhibitors. HEK293 hNpr1 GloSensor cGMP, ANP-stimulated luminescence. hit rate 1.6% among 76,000. Atrial natriuretic peptide receptor 1 (Homo sapiens), P16066; also: nearly all actives have a fitted effect of over 60% in size
# Target sequence (P16066 whole entry, looked up): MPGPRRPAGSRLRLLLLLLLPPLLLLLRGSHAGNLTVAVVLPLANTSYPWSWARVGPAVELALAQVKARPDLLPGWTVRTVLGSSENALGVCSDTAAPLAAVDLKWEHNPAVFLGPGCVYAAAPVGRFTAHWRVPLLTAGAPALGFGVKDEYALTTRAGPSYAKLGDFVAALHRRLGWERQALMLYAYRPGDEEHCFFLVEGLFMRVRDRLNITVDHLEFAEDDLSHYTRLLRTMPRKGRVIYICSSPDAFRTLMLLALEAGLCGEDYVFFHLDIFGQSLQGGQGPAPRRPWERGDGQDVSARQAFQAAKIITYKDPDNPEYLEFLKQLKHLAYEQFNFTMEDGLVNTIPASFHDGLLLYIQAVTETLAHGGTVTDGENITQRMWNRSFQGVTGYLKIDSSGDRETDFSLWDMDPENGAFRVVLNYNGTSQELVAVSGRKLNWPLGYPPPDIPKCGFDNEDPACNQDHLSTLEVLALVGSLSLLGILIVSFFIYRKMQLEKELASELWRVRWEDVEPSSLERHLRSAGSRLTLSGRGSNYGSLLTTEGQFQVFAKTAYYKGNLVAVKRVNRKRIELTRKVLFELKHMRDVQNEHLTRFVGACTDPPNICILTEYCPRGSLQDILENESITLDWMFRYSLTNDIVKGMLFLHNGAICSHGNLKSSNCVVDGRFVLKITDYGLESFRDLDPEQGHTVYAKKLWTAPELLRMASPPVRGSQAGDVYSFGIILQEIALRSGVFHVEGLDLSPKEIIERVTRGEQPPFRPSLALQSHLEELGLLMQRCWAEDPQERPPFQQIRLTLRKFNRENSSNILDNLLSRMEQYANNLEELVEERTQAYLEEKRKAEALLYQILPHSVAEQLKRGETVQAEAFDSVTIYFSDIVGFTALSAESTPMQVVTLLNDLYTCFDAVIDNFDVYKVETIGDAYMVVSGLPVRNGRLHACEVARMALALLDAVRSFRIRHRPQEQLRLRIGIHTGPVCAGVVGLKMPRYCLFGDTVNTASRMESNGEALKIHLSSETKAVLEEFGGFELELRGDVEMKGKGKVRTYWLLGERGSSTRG
#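 HEK293 cells stably expressing human Npr1 and cGMP GloSensor pGS-40F, loaded 2 h with 2% GloSensor reagent, given compound 30 min at room temperature. Luminescence read before and 20 min after 0.1 nM hNppA.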
# 3T3 cytotox: Cytotoxic Profiling in NIH 3T3 Cell Line of Diverse Libraries Using Quantitative High-Throughput Screening; NIH 3T3 viability, CellTiter-Glo ATP luminescence, 48-72 h; Potency, µM (top dose mostly 96.7 µM), actives largely listed as inhibitors; hit rate 4.3% among 94,000; AID 1345082, 2018; active = well fitted curve in the direction sought with a large enough effect; inconclusive = small, poorly fitted or top-dose-only effect, or another doubt; inactive = no such curve, though single readings can be large; an effect the other way counts as inactive or inconclusive; also: nearly all actives have a fitted effect of over 55% in size
#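 Viability of NIH 3T3 cells after 48 or 72 hr compound treatment at 37 °C was assessed by CellTiter-Glo, with luminescence imaged following a 10 min room-temperature step.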
# Npr1 antag conf: Natriuretic polypeptide receptor (hNpr1) antagonism - Confirmation; HEK293 hNpr1 cGMP GloSensor luminescence, ANP-stimulated; shares compounds with hNpr1 antagonist; Potency, µM (series often up to 57.6 µM), usual class: inhibitors; hit rate 76% among 1,400; AID 1347044, 2019; also: nearly all actives have a fitted effect of over 70% in size
# Npr2 selectivity: Natriuretic polypeptide receptor (hNpr2) antagonism - Subtype selectivity assay; shares compounds with hNpr1 antagonist; HEK293 hNpr2 GloSensor cGMP luminescence, CNP-stimulated; Potency, µM (doses to about 57.6 µM), usual class: inhibitors; hit rate 67% among 1,400; also: nearly all actives have a fitted effect of over 70% in size
# FLuc counter: Natriuretic polypeptide receptor (hNpr1) antagonism - Confirmation firefly luciferase (FLuc) inhibition counterscreen | shares compounds with hNpr1 antagonist | purified FLuc enzyme, luminescence, Km substrate | Potency, µM (titrated, usually from 57.6 µM), actives largely listed as inhibitors | hit rate 0.7% among 1,400 | AID 1347047, 2019; active = well fitted curve in the direction sought with a large enough effect; inconclusive = small, poorly fitted or top-dose-only effect, or another doubt; inactive = no such curve, though single readings can be large; an effect the other way counts as inactive or inconclusive; also: series mostly up to about 58 µM
# GloSensor ctrl: Natriuretic polypeptide receptor (hNpr1) antagonism - Counterscreen GloSensor control cell line. shares compounds with hNpr1 antagonist. HEK293 GloSensor cGMP, SNP-stimulated, luminescence. Potency, µM (top dose mostly 57.6 µM), most hits filed as inhibitors. hit rate 69% among 1,400. AID 1347051, 2019; also: nearly all actives have a fitted effect of over 70% in size
# A number is an active result; . = inactive; ? = inconclusive; / = no result shown. Only some compounds are listed: those with a hit (about 11% of all), similar ones and a draw of the others. Unless noted, calls follow the shape of the full dose curve.
SMILES,HEK cytotox,Luciferase inh,hNpr1 antagonist,3T3 cytotox,Npr1 antag conf,Npr2 selectivity,FLuc counter,GloSensor ctrl
O=C(Nc1ccc2c(N3CCCC3)ncnc2c1)c1ccc(Cl)cc1,.,.,.,?,/,/,/,/
COc1cccc(-c2cc3c(=O)n(CCNC(=O)C4CCCCC4)ccn3n2)c1,?,?,?,.,/,/,/,/
CCn1nc(-c2ccccc2SC)nc1N(C)C,.,.,.,.,/,/,/,/
COc1ccc(C(=O)N2CCCN(c3cc(-c4ccc(Br)cc4)[nH]n3)CC2)cc1F,40µM,.,11µM,22µM,22µM,19µM,.,15µM
Cc1ccc([S+](=O)([O-])N2CCCC(C(=O)N3CCC(N4CCOC4=O)CC3)C2)cc1 (stereo not given),?,/,/,.,/,/,/,/
O=C(C1CC1)N1CCC(n2cc(-c3nc(-c4ccccc4)no3)nn2)CC1,?,.,?,?,?,?,.,?
COc1ccc(CN2C[C@H]3CN(Cc4ccc(C)cc4)CCN3C2=O)cc1,?,.,18µM,?,18µM,22µM,.,20µM
COc1ccc(Cn2c(=O)c(C(=O)N3CCN(c4ncccn4)CC3)nc3cccnc32)cc1,?,/,/,.,/,/,/,/
COc1ccc(-c2noc(CC3CCN(C(=O)Cc4ccccc4OC)CC3)n2)cc1,?,.,?,?,22µM,19µM,.,22µM
O=C(NCc1cccc(F)c1)c1nc2c(o1)CCN(Cc1cc(F)ccc1F)CC2,?,.,?,50µM,40µM,?,.,40µM
O=C(CCC1CC1)N1CCC(c2cc(Cc3ccccc3)[nH]n2)CC1,?,.,.,?,.,.,.,.
CC(=O)N1Cc2ccccc2CC2(CCN(Cc3ccccc3)C2)C1 (stereo not given),.,/,/,.,.,.,.,.
O=C(c1ccc(-n2ccnc2)cc1)N1CCC(c2[nH]ncc2-c2ccccc2)CC1,.,.,11µM,?,22µM,22µM,.,.
O=C(CN1C(=O)NC(c2ccc(Cl)cc2)C2=C1COC2=O)Nc1ccc(F)c(Cl)c1 (stereo not given),?,.,?,40µM,?,?,.,?
COc1ccc(CC(=O)N2CCCN(c3cc(-c4ccc(OC)cc4)[nH]n3)CC2)cc1,?,.,?,?,?,?,.,.
Cc1noc(C)c1-c1cc2cc(CN(C)C)oc2c(Nc2ccn(C)n2)n1,?,.,.,?,/,/,/,/
COc1ccc(-c2cc(C(=O)NCc3cccc(Cl)c3)c3cnn(C)c3n2)cc1,.,/,/,?,/,/,/,/
Cc1ccsc1C(=O)N1CCCC2(CC1)CN(C)C(=O)O2 (stereo not given),.,/,/,.,/,/,/,/
CCCCN(C)C(=O)CC1CCN(c2ccnc(OC)n2)CC1,?,.,11.2µM,?,17.2µM,15.3µM,.,10.9µM
COc1cccc(CN2CCCN(S(=O)(=O)c3ccccc3)CCC(=O)NCC2)c1OC,.,.,.,?,/,/,/,/
O=C(c1ccc(F)cc1Cl)N1CCC2(CC1)NC(=O)N(c1ccccc1Cl)N2,?,.,.,?,/,/,/,/
COCCCNC(=O)c1ccc2c(c1)C(O)CCCCCN2CCOC (stereo not given),.,.,.,.,/,/,/,/
Cc1nn2c(c1-c1ccccc1C(C)C)N(CCC(C)C)CCC2,11µM,.,2.5µM,8.9µM,1.6µM,2.5µM,.,1.8µM
O=C1c2ccccc2CN1C1CCN(Cc2ccc(C(F)(F)F)cc2)CC1,?,/,/,?,22µM,24µM,.,19µM
COc1ccc(OC)c(CN2CCCn3nc(C)c(-c4ccccc4OCc4ccccc4)c32)c1,11µM,.,7.1µM,8.9µM,14µM,19µM,.,12µM
SMILES,HEK cytotox,Luciferase inh,hNpr1 antagonist,3T3 cytotox,Npr1 antag conf,Npr2 selectivity,FLuc counter,GloSensor ctrl
CCn1c2c(c(=O)n1Cc1ccccc1)CCN(C(=O)c1ccc(Oc3ccccc3)cc1)C2,?,.,11.2µM,?,24.3µM,21.7µM,.,19.3µM
COc1ccc(C(=O)N2CCC(Cc3nc(-c4ccc(F)cc4)no3)CC2)c(OC)n1,?,.,2.8µM,?,3.4µM,4.8µM,.,4.8µM
O=C(Cc1c[nH]c2ncc(-c3ccccc3)cc12)NCCN1CCOCC1,.,.,.,?,/,/,/,/
C[C@]1(CO)[C@H]2Cc3sc(NC(=O)c4cccc(F)c4)nc3[C@@H](CC(=O)N3CCOCC3)[C@]2(C)CC[C@H]1O,.,.,.,.,/,/,/,/
COc1ccc(CN2CCNc3cc(-c4ccnc(C)c4)ncc3C2)cc1O,?,?,.,?,/,/,/,/
O=C(O)c1ccc(-c2cccc(C(F)(F)F)c2)cc1,.,/,/,.,/,/,/,/
O=c1n(CCCN2CCN([S+](=O)([O-])c3ccccc3)CC2)nc2n1CCCC2,.,/,/,.,/,/,/,/
CC(C)c1ccc(CN2CCc3ncc(C(=O)NCc4ccccc4)n3CC2)cc1,28.2µM,.,28.2µM,?,25µM,31.4µM,.,22.2µM
COc1ccc(CN2CC3(COCC2=O)CN(c2ccc(C(F)(F)F)cn2)C3)cc1F,?,.,.,?,/,/,/,/
CCCn1nc(C)c(-c2cc(C(=O)N3CCCC(Cc4nncn4Cc4ccccc4)C3)[nH]n2)c1C (stereo not given),.,.,.,.,/,/,/,/
COc1ccc(C(=O)N2CCN(c3cc(-c4ccc(Cl)cc4)[nH]n3)CC2)cc1OC,35µM,.,6.3µM,?,15µM,19µM,.,14µM
Cc1ccc(C)c(NC(=O)CN2C(=O)NC(c3ccccc3Cl)C3=C2COC3=O)c1 (stereo not given),.,.,.,.,/,/,/,/
CN(C)c1cccc(-c2cnc3[nH]cc(CC(=O)N4CCOCC4)c3c2)c1,79µM,.,32µM,?,22µM,28µM,?,25µM

# Screening data from PubChem.
